# In PubChem BioAssay AID720582 (The Scripps Research Institute Molecular Screening Center, 2013):
# The campaign covered roughly 370,000 compounds. About 2,300 (0.62%) were called active. The entries come from a sample that favours actives as a whole. Unmarked numbers belong to inactive results.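 The calls were made as follows: active = inhibition above a per-campaign cutoff equal to the mean of compounds falling between control-based bounds plus 3 SD (cut at about 20% in these data); inactive = the rest.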
# Target: Disintegrin and metalloproteinase domain-containing protein 10 (Homo sapiens) (UniProt O14672)
# Experiment: human ADAM10 inhibitors, primary screen, biochemical, QFRET, HTS (AID 720582);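 also: 0% = DMSO wells while the 100% control is not disclosed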
# Conditions: recombinant ADAM10, EDANS/DABCYL FRET peptide cleavage, 3 h; at 7 µM; hits give high values
# Sequence of Disintegrin and metalloproteinase domain-containing protein 10 (Homo sapiens) (O14672 214-748 limits assumed): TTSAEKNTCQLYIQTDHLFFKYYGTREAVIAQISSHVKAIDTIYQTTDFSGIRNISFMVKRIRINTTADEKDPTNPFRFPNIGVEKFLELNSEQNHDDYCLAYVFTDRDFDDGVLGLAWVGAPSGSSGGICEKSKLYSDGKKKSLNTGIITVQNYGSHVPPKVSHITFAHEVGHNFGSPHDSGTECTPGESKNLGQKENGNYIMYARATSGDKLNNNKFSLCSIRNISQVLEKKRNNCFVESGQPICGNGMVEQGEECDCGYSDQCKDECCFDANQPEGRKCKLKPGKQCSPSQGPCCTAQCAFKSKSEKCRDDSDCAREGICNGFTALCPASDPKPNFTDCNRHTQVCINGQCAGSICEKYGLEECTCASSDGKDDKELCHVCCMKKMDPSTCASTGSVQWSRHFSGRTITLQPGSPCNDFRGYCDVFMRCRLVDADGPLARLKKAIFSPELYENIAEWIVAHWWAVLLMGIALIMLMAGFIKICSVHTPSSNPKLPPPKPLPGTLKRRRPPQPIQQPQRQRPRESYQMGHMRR
row,SMILES,inhibition
1,CCOP(=O)(OCC)C(O)c1ccc(OC)cc1OC (stereo not given),1.75%
2,COC(=O)C1=C(c2cccc(OCc3ccccc3)c2)C[C@@H]2CC[C@H]1N2C(=O)NCc1ccc(Br)cc1,19.1%
3,O=C(Cn1c(=O)n(CC2CS2)c2ccccc21)N1CCCCC1 (stereo not given),-0.6%
4,COC(=O)C1=C(c2ccc(-c3ccccc3)c(F)c2)C[C@@H]2CC[C@H]1N2C(=O)NCc1ccc(F)cc1,28.2% (active)
5,COP(=O)(Sc1ccccc1)C(Cc1ccccc1)NC(=O)OCc1ccccc1 (stereo not given),2.57%
6,CN1CCC(N(C)Cc2cccnc2)CC1,-14.6%
7,O=C(NCC(c1cccnc1)N1CCN(c2ccccc2)CC1)Oc1ccccc1 (stereo not given),0.63%
8,COc1ccc(-n2nnnc2C(c2cccc3ccccc23)N2CCC(n3c(=O)[nH]c4ccccc43)CC2)cc1 (stereo not given),22.7% (active)
9,COC(=O)C1=C(c2ccc(F)cc2OCc2ccccc2)C[C@@H]2CC[C@H]1N2C(=O)NCc1ccc(Cl)cc1,17.6%
10,CO[C@H]([C@H](C)/C=C/N(C)C=O)[C@@H](C)C(=O)CC[C@H](C)[C@H](O)[C@H](C)[C@H]1OC(=O)/C=C/C(C)=C/[C@H](O)[C@H](OC)C[C@@H]2C=CC[C@@H](C[C@H](OC)[C@@]3(CO3)[C@@H](OC)C[C@@H](OC)[C@@H]1C)O2,3.02%
11,O=c1[nH]c2ccccc2n1C1CCN(C(c2ccnc3ccccc23)c2nnnn2Cc2ccccc2)CC1 (stereo not given),-0.89%
12,O=C1C2(Cl)C3(Cl)C4(Cl)C(Cl)(Cl)C5(Cl)C3(Cl)C1(Cl)C5(Cl)C24Cl (stereo not given),31.6% (active)
13,O=c1[nH]c2ccccc2n1C1CCN(C(c2ccccc2)c2nnnn2Cc2ccccc2)CC1 (stereo not given),-9.55%
14,Cc1ccccc1CCC[C@@H](CC1CCCCC1)CN(C)C(=O)Oc1ccccc1,1.44%
15,Cc1ccc(-c2nc3ccccc3c(=O)n2-c2ccc(Br)cn2)cc1,8.84%
